Among the data in PubChem BioAssay AID1814 (Broad Institute, 2009) are activity score values, retold here.

Among all 300,000 compounds or so, about 22,000 (7.3%) were called active. Not shown: some 2% with an inconclusive outcome. This excerpt belongs to a sample that is enriched for actives. Values without a mark were called inactive. Rule as the data show it: active = activity score below about -60%; inconclusive = mostly about -28% to -61%; inactive = positive scores.

This assay is described as follows: Activators working through SNCA 5'UTR binding (MLPCN) (AID 1814). The conditions noted are these: alpha-synuclein 5'UTR reporter, activators screen; active compounds read low; tested at 7.5 µM.
As to `CCOC(=O)CSC1=C(C#N)C(c2sccc2C)CC(=O)N1` (centres undefined), the activity score is 75%.
Next, `CCNC(=O)N1CCNC(=O)C1CC(=O)Nc1ccc(C(=O)OCC)cc1` (centres undefined): -69.7% (active).
`O=C(Nc1ccc2c(c1)OCO2)C1CC(c2c(F)cccc2Cl)=NO1` (centres undefined): the activity score is -147% (active).
As for `COc1ccccc1-c1nnc(SCC(=O)N2CC(C)CC(C)C2)o1` (centres undefined), the activity score was 45.8%.
The value for `O=C(Cc1ccccc1)NCc1ccc(F)cc1` was -66.4% (active); that for `COc1ccccc1N1CCN(/N=C\C(Br)=C\c2ccccc2)CC1` was -74.9% (active); that for `Cc1cc(Cl)nc(NC(=O)Nc2cccc(Cl)c2)n1` was -64.7% (active).
On to `COc1ccc(C2CC(c3cccs3)=NN2c2ccccc2)cc1` (centres undefined), for which the activity score was -69% (active).
For the compound `CCOc1cccc2c1OC1(CCCCC1)N1N=C(c3cccnc3)CC21` (centres undefined), the activity score is -77% (active).
Next, `CC(C)(C)c1ccc(C(=O)NNC(=O)Cc2ccccc2)cc1`: -84.3% (active); `COc1ccc(-c2ccc3nnc(SCC(=O)Nc4ccc(NC(C)=O)cc4)n3n2)cc1`: -81.8% (active).
As for `CC(=O)NNC(=O)c1csc(Cc2c(Cl)sc3ccc(Cl)cc23)n1`, the activity score was 67.1%.
The value for `COc1ccc(-c2nnc(SCc3cccnc3)o2)cc1` was -128% (active).
Take `Nc1cc(N)nc(SCc2cccc(F)c2)n1`: the activity score was -147% (active).
The value for `COc1cccc(OCC(=O)Nc2ccccc2C(N)=O)c1` was -126% (active); that for `COc1ccc(Cn2c(-c3ccc(Cl)cc3)c[n+]3ccccc23)cc1` was -155% (active).
The value for `COc1ccc2[nH]c(C(=O)Nc3ccccc3Cl)cc2c1` was -132% (active); that for `COc1ccc2oc(-c3cccc(NC(=O)CSc4ccc(Cl)cc4)c3)nc2c1` was -97.9% (active); that for `CCN(CC)CCOc1ccc2c(c1)C(=NNC(=O)c1ccccn1)c1cc(OCCN(CC)CC)ccc1-2` was 109%.
As to `O=C1N=C(N2CCOCC2)S/C1=C\C=C/c1ccccc1`, the activity score is -170% (active).
The value for `CC1C/C(=N/NC(=O)c2cccs2)CC(C)(C)C1` (centres undefined) was -101% (active); that for `CCCCOC(=O)c1[nH]c(C)c(C(=O)OC)c1C` was -134% (active); that for `O=C(Nc1ccc(O)cc1)c1ccc(NC(=O)c2ccco2)cc1` was -72.7% (active).
The value for `Cc1ccc(OCC(=O)Nc2ccc(-c3nc4ncccc4o3)cc2)cc1` was -85.6% (active); that for `O=C1c2ccccc2NC(c2ccc(-c3cccc(Cl)c3)o2)N1O` (centres undefined) was -145% (active).
Take `CCc1ccc(-c2cc(C(=O)NN3CCN(C)CC3)c3ccccc3n2)cc1`: the activity score was -112% (active).
`CCOc1ccccc1NC(=O)Cn1nnc(C(=O)NCc2cccs2)c1N`: the activity score is 84.9%.
Next, `COC(=O)c1ccc(Nc2ncnc3sccc23)cc1`: -125% (active); `COc1cc(Cl)ccc1OCc1cc(C(=O)N2CC[C@@H]3CCCC[C@H]3C2)no1`: -69% (active); `CCn1c(=N)n(CC(=O)c2cccc(OC)c2)c2ccccc21`: -124% (active).
Next, `O=C(/C=C/c1ccco1)Nc1cccc(-c2nc3ccccc3[nH]2)c1`: -143% (active); `CC(C)(C)c1cc(C(=O)N/N=C/c2ccc([N+](=O)[O-])s2)n[nH]1`: 64%.
On to `CCOC(=O)C1=C(CN2CCc3ccccc32)NC(=O)NC1c1ccc(Cl)cc1` (centres undefined), for which the activity score is 44.8%.
Next, `CCN(CC)S(=O)(=O)c1cc(C(=O)Nc2ccccn2)ccc1C`: -79.9% (active).
`C/C(=N\NC(=O)c1ccc2ccccc2c1)c1cccnc1`: the activity score was -68.8% (active).
Consider `COc1ccc(NCCc2ccccn2)cc1`, for which the activity score was -134% (active).
Take `O=C(COc1ccccc1)Nc1ccc(F)cc1`: the activity score was -69.2% (active).
The value for `Brc1ccc(-c2nnc(-c3ccccc3)o2)o1` was -63.8% (active).
For the compound `CSc1ccc(/C=N/NC(=O)c2cccc(Cl)c2)cc1`, the activity score was -142% (active).
Next, `CC(=O)Oc1ccc(C(=O)Nc2nccs2)cc1`: -98% (active); `CCCCCn1c(=O)c(C(=O)OCC)c(Cl)c2ccccc21`: 92.6%.
Next, `Cc1ccc(NC(=O)Nc2nnc(-c3ccncc3)s2)cc1`: -68% (active).
Regarding `Cn1nnnc1SCC(=O)Nc1nc2ccccc2s1`, the activity score is -151% (active).
The value for `COc1cccc(-c2nnc(N(C)C(=O)c3ccno3)s2)c1` was -79.4% (active); that for `Cc1cccc(NC(=O)/C=C/c2ccc3c(c2)OCO3)n1` was -88% (active).
Next, `Cc1ccoc1C(=O)Nc1cccc(Oc2ccccc2)c1`: -137% (active); `Cc1cc(NC(=O)CSc2nc3c(cc2C#N)CCCCC3)no1`: -104% (active).
Consider `O=C(NCCc1ccccc1)Oc1ccc(Cl)cc1`, for which the activity score is -107% (active).
Turning to `COc1ccc(-c2cc(C(=O)NC(Cc3c[nH]c4ccccc34)C(=O)O)c(C)o2)cc1OC` (centres undefined), the activity score is -104% (active).
Consider `Cc1ccc(-n2ncc3c(Nc4cccc(C(=O)O)c4)ncnc32)cc1`, for which the activity score is -200% (active).
The value for `OC(c1nnc(-c2ccccc2)o1)c1cccs1` (centres undefined) was -90.8% (active); that for `Cc1nn(C)c(Oc2ccccc2)c1[N+](=O)[O-]` was -79.9% (active); that for `CN(C)c1ccc(/C=C/C(=O)c2ccc(O)cc2)cc1[N+](=O)[O-]` was -203% (active).
Turning to `COc1ccc2nc(NC(=O)NC3CCCCC3)sc2c1`, the activity score is -186% (active).
The value for `COc1cccc(C(=O)Nc2ccc(NC(=O)c3ccco3)cn2)c1` was -135% (active); that for `Cc1ccc(-n2ncc3c2ncn2nc(-c4ccco4)nc32)c(C)c1` was -88.8% (active).
As to `CCc1ccc(NC(=O)Nc2ccncc2)cc1`, the activity score is -76.8% (active).
Turning to `Cc1ccc(-c2nc(COC(=O)c3c(C)noc3C)cs2)cc1`, the activity score is -170% (active).
Next, `N#C/C=C1\Sc2ccccc2C(=O)N1CC(=O)N1CCN(S(=O)(=O)c2ccccc2)CC1`: -152% (active).
Take `COC(=O)c1ccc(NC(=O)c2ccco2)cc1`: the activity score is -107% (active).
Turning to `CCCOc1ccccc1C1CC(=O)Nc2cc3c(cc21)OCO3` (centres undefined), the activity score is 111%.
Consider `c1ccc(Nc2nc(-c3ccncc3)cs2)nc1`, for which the activity score is -108% (active).
The value for `COC(=O)c1ccc2c(C(C)(C)O)c(C(C)(C)O)[nH]c2c1` was -87.7% (active); that for `Cc1cc(-n2nc(C)cc2C)n2ncc(-c3ccccc3)c2n1` was -73.6% (active).
Regarding `O=[N+]([O-])c1cc(Br)c(O)c(/C=N/Nc2nc3ccccc3s2)c1`, the activity score was -87.6% (active).
Next, `CCCCCCCCn1c2c(c(=N)c3c1CCC3)CCCC2`: 101%.
The value for `NC(=O)c1sc2nc3c(c(-c4ccccc4)c2c1N)CCC3` was 56.2%.
Next, `CCN(CC)C(=O)c1sc2nc(-c3ccccc3)ccc2c1N`: -178% (active); `CCOC(=O)c1nc(-c2ccc3c(c2)OCO3)[nH]c1C`: -109% (active).
